# From the supplement of paper PMC6555819
# Columns and labels:
# Experiment in all cases: PBM binding z-score (relative to random genomic background probes); higher = stronger binding; sequences stand for … in GC…GCGATTGACAGCGTAGAATGAAGG
# [1] = tested on: PPARg:RXRa DBDmut IVT, anti-RXR (DBD mutation: RXRa K156A/R161A, NR concentration 270 nM, RXRa partner concentration 90 nM)
# Outline: (§1)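 On custom Agilent 4×180K arrays, double-stranded probes with 34-nt variable regions carried direct-repeat seeds, single-nucleotide variants, half-site ablations or random human genomic background. Ligand-free nuclear receptor dimers were applied for 1 h, and binding was read with antibodies against each partner (one per run). Binding z-scores come from regression-normalized fluorescence, with the random background probes as reference.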
# [2] = tested on: PPARg:RXRa IVT, anti-PPARg (NR concentration 270 nM, RXRa partner concentration 90 nM)
# Outline: as §1
# [3] = tested on: PPARg DBDmut:RXRa IVT, anti-PPARg (DBD mutation: PPARg1 K132A/R137A, NR concentration 270 nM, RXRa partner concentration 90 nM)
# Outline: as §1
# [4] = tested on: PPARg DBDmut IVT, anti-PPARg (DBD mutation: PPARg1 K132A/R137A, NR concentration 270 nM)
# Outline: as §1
# [5] = tested on: PPARg homodimer (NR concentration 180 nM)
# Outline: as §1
# [6] = tested on: PXR:RXRa (NR concentration 270 nM, RXRa partner concentration 90 nM)
# Outline: as §1
# [7] = tested on: PXR homodimer (NR concentration 270 nM)
# Outline: as §1
# [8] = tested on: RARa:RXR (NR concentration 270 nM, RXRa partner concentration 90 nM)
# Outline: as §1
# [9] = tested on: RARa homodimer (NR concentration 270 nM)
# Outline: as §1
# [10] = tested on: RARb:RXRa (NR concentration 270 nM, RXRa partner concentration 90 nM)
# Outline: as §1
Sequence,PBM binding z-score [1],PBM binding z-score [2],PBM binding z-score [3],PBM binding z-score [4],PBM binding z-score [5],PBM binding z-score [6],PBM binding z-score [7],PBM binding z-score [8],PBM binding z-score [9],PBM binding z-score [10]
TCTACTTGGTCACGGAGGTCACACACGACGGGTA,3.04,4.21,1.37,1.65,3.86,4.67,2.05,4.97,2.04,3.89
ATCGAAAGGTCGTGAGGTGAGTTTACAGAAAGGC,0.311,2.19,0.802,0.81,2.01,4.1,1.52,4.59,0.718,4.08
CAGCCTAGTTCAGGGCCAGTATAGGAGGAACGTT,-0.416,-0.592,-0.87,-0.941,-0.37,-0.0793,0.431,-0.13,-0.131,1.05
GCTTACGGGTCAAAAGTTATAGCATGAATAGAAT,3.77,3.87,1.08,1.18,1.4,2.94,0.168,3.7,0.546,3.16
CCTACTGGGCAAAAAAGGTCATTGATGCCGATAA,0.468,1.62,-0.0172,-0.686,2.27,4.27,1.28,4.86,0.909,3.81
CAAACTAGGTCACGAAAGGTCAAAGTTGAATGAC,8.71,9.01,2.54,2,4.96,6.9,3.33,7.79,4.38,5.45
ACTAGGAGGACAAAGGTCAGAGCTACGCCAGTGA,2.03,4.63,0.268,-0.394,4.52,3.9,0.46,5.08,2.86,4.54
AGACAAAGTTCAGGACGAGGTAACGTAAAGCACG,-0.362,0.619,0.472,0.977,1.38,3.02,0.806,3.06,0.776,4.18
GCTAGTTTGTCAGTAAAAGGTCACACACCGGTCG,0.319,2.75,0.759,0.562,4.4,4.95,1.22,5.77,2.54,4.12
CCTAGTTGGTCAAGGTCCCACACGCTATAGGTAC,1.11,1.17,-0.0918,0.474,1.59,0.0607,0.41,0.436,0.884,1.29
AATACAGGGTCCTCGTAGGCCAGAGTACGCACAG,-0.234,0.716,-0.242,0.0325,-0.0615,-0.282,-0.0675,-0.118,-0.348,0.268
CCTACTGGGCGACGAAAGGTCATTGATTCAGTGA,1.64,2.57,-0.823,-0.515,1.98,4.56,0.841,4.47,0.351,3.75
TAGCCTAGGTCATTGGGCCAGTATAGTACGCATC,2.86,3.89,0.41,0.0888,0.963,1.58,-0.104,2.17,-0.237,3.59
TAGCCTAGGTCATTGTGCCAGTATAGTACGCATC,2.37,3.23,-0.0725,0.703,0.97,1.47,0.0622,1.89,-0.0989,3.44
CGTCCAAGGTCAATGCTAGGCCAGTGAAAGCATT,2.99,3.13,-0.61,-0.971,2.78,3.64,0.593,4.31,0.644,4.96
CCTTACGGGTCACTGACAGGTCATAGCATTTGGA,3.69,3.99,0.0751,0.785,4.06,5.34,0.53,6.69,1.34,4.53
CATACTAGGTCAAAGGTCAAAGTCGAGCCAACCA,7.72,8.62,2.89,3.65,3.93,6.81,1.91,8.63,1.65,5.97
CCTACTGGGCCACGTAAGGTCATTGATTCAGTGA,5.56,5.43,0.00703,-0.733,1.14,4.38,1.49,3.25,0.62,3.02
AGTCAAAGTTCATCTGGGTAACGTAAGATATGCT,1.05,3.77,0.881,0.701,2.39,5.16,5.32,3.69,1.4,4.81
ATATGCAGGTTATCGGGTCATTCAGTTTGCGCAT,4.84,5.2,2.48,0.956,2.06,3.99,7.38,4.1,0.986,2.51
TAGCCTAGGTCATTCAGGGGGCAGTATAGAAAGC,2.78,4.86,5.63,7.07,4.21,4.22,1.22,5.41,0.982,4.45
ATGGAAAGGTCGTGAGGTGAGTATACAGAAAGGC,0.309,2.67,0.977,1.59,2.23,3.42,1.13,4.64,1.17,4.41
AACGAAAGGTCGACGAGGTGAGTATACACCGTTT,0.793,1.94,0.978,0.568,1.32,2.95,0.578,3.56,0.305,3.91
CGCACTAGGTCATTGACAGGACAGTGAATAGTAA,8.05,8.26,3.67,3.71,2.42,1.82,0.54,2.55,0.834,3.81
AGTCAAAGTTCAGGACGAGATAACGTAAAGCACG,-0.425,1.35,0.702,0.865,1.35,1.99,0.795,1.85,1.11,4.1
